Results as given in the supplement of paper PMC10338343.
± gives the standard deviation. In all, about 6,200 sequences were measured (“pre-steady-state target cleavage rate”: median about 0.29, highest 2% from about 2 on). The entries come from a sample that favours the highest values as a whole.

tested on: MIWI (PIWIL1) piRISC loaded with piRNA #1 (30 nt); test: pre-steady-state target cleavage rate (min^-1); MIWI and MILI are mouse PIWI proteins and EfPiwi is from a freshwater sponge; tags in brackets are library labels; higher = faster piRNA-guided slicing of the target; details: guide: piRNA #1 5'p-UGAGGUAGUAGGUUGUAUAGUAUCCAGAGG; auxiliary factor: 500 nM mouse GTSF1
Protocol: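 Cleave-'n-Seq: a library of target RNAs (target site embedded in constant flanks, ACAGCATTCCGCGTTAGTGATATCCG... 5' flank; DNA-blocked outside the site) at 0.1 nM was incubated with 1 nM active mouse MILI or MIWI piRISC (synthetic 5'-monophosphorylated piRNA guide) with or without 500 nM mouse GTSF1 at 33 °C for 1 min to 16 h. Uncleaved targets were sequenced and normalised to non-target controls, and the pooled three trials were fitted to a burst-and-steady-state model to give the pre-steady-state cleavage rate (min^-1; k3 is constrained to at most 1e-4). Sequence is the target site only; target names encode pairing extent (gX:gY) and contiguous / 1-mismatch / 2-mismatch / bulge geometry. Fits with R² ≤ 0 are excluded.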

Sequence	pre-steady-state target cleavage rate
GGAGAGGAAACUAUACAACGUACUACCUCA	0.27 ± 0.037
GGUCUGGAUACUAUACUACCUACAACCUCA	0.456 ± 0.054
GGUCAGGAUACUUUACAACCUACUACCUCA	1.54 ± 0.085
GCUGACGAUACUAUACAACCUACUACCUCA	1.84 ± 0.1
GGUCUGGUUACUAUACAACCUACUACCACA	0.747 ± 0.068
CCUCUGGAUAUUAUACAACCUACUACCUCA	2.15 ± 0.12
GGUGUGGAUACUAUACAACCUUCUACCUCA	0.734 ± 0.033
GGAGACCUAUGAUAAGUACCUACUACCUCA	< 0.0001
GCAUCUGGAUACUAUACAACCUACUACCUCA	1.82 ± 0.087
CCUCUGGAUACUAUACAUGGUACUACCUCA	0.0547 ± 0.0094
GGUCUGGAAACUAUACAACCUAGUACCUCA	0.484 ± 0.077
GGACAGGUUACUAUACAACCUACUACCUCA	1.9 ± 0.14
GGUCUCGAUACUAUUCAACCUACUACCUCA	1.86 ± 0.12
CCUCAUGGAUACUAUACAACCUACUACCUCA	2.31 ± 0.13
GGUCUGGUUACAAUACAACCUACUACCUCA	1.59 ± 0.12
GCUCUCGAUACUAAACAACCUACUACCUCA	1.81 ± 0.12
GCUCUUGGAUACUAUACAACCUACUACCUCA	2.1 ± 0.1
GGAGAGAUACUAUACAACCUACUACCUCA	1.89 ± 0.11
GGACUGGAUACAUAACAACCUACUACCUCA	0.634 ± 0.11
CCUCUGGAUAGUAUACAACGUACUACCUCA	0.0367 ± 0.011
GCUCAGGAUACUAUACAACCUACUACCUCA	1.85 ± 0.11
GGAGUGAGAUACUAUACAACCUACUACCUCA	1.77 ± 0.094
GGUCUAGGAUACUAUACAACCUACUACCUCA	1.83 ± 0.1
GGUCAGGAUUCUAUACAACCUACUACCUCA	1.77 ± 0.12
CCUCGGAUACUAUACAACCUACUACCUCA	1.96 ± 0.13
GGAGUGGAUACUAUACAACCUACGUACCUCA	0.712 ± 0.076

Sequence	pre-steady-state target cleavage rate
GGUGCUGGAUACUAUACAACCUACUACCUCA	1.85 ± 0.11
GCUCUGGAUACUAUACAACCUACUAUCUCA	2.32 ± 0.24
CCUGUGGUUACUAUACAACCUACUACCUCA	1.17 ± 0.058
CCUCUGAGAUACUAUACAACCUACUACCUCA	0.572 ± 0.056
GGAGACCUUACUAUACAACCUACUACCCCA	0.956 ± 0.086
CCUCUGGAUACUAAACAACCUACUACGUCA	1.49 ± 0.087
GGAGACCUAACUUAUACAACCUACUACCUCA	0.23 ± 0.041
GGUCAUGGAUACUAUACAACCUACUACCUCA	1.85 ± 0.11
CCUUGGAUACUAUACAACCUACUACCUCA	2.26 ± 0.14
GCUCUGGAUACUAUACAACCUACUACCUCU [g2:g29:cont:t1U]	2.16 ± 0.13
GGUCUGGAUACUAUACAACGUUCUACCUCA	0.117 ± 0.014
CCUUCUGGAUACUAUACAACCUACUACCUCA	2.22 ± 0.12
GGAGUCCAUACUAUACAACCUACUACCUCA	1.63 ± 0.091
GGAGACCUAUCUAUACAACCUACUACCUUA	0.905 ± 0.069
GGUCUGGAAACUAUUCAACCUACUACCUCA	1.58 ± 0.096
GGAGACGAUUCUAUACAACCUACUACGUCA	0.92 ± 0.069
GGAGACCUUUCUAUACAACCUAGUACCUCA	0.238 ± 0.034
GCUCUGGAUAUAUACAACCUACUACCUCA	1.62 ± 0.086
CCUCAGGAUUCUAUACAACCUACUACCUCA	2.24 ± 0.13
GGUCUGGAAUACUAUACAACCUACUACCUCA	1.83 ± 0.11
GCUUGGAUACUAUACAACCUACUACCUCA	1.87 ± 0.12
GGAGACCAUAACUAUACAACCUACUACCUCA	1.24 ± 0.089
GGAGUGAUACUAUACAACCUACUACCUCA	1.77 ± 0.11
GGAGACCAUACUAAACAACCUACUUCCUCA	0.195 ± 0.024
CCUCUGGUUACUAUUCAACCUACUACCUCA	2.15 ± 0.14
GCUCUGGAUACUAUACAACCAUCUACCUCA	0.0463 ± 0.011

Sequence	pre-steady-state target cleavage rate
GGAGUGCAUAGUAUACAACCUACUACCUCA	0.659 ± 0.04
GGUCUGGAUAUUAUACAACCUACUACCUCA	1.98 ± 0.12
CCUCUGGAAACUAUUCAACCUACUACCUCA	2.02 ± 0.13
CCUCUGGAUACUAUACAACCUACUACCCUCA	1.38 ± 0.097
GCACUGGAUACUAUACAUCCUACUACCUCA	1.88 ± 0.096
GGAGAGGAUACUAUAGCAACCUACUACCUCA	0.61 ± 0.07
GCUCACGAUACUAUACAACCUACUACCUCA	1.83 ± 0.092
GCUCAUGGAUACUAUACAACCUACUACCUCA	1.98 ± 0.1
GGUCUGAUACUAUACAACCUACUACCUCA	1.79 ± 0.1
CCUCUGGAUACUAUACAACCUACCUACCUCA	1.8 ± 0.11
CCUCGGGAUACUAUACAACCUACUACCUCA	2.3 ± 0.16
GGACUCGAUUCUAUACAACCUACUACCUCA	1.61 ± 0.14
GGAGAGGAUACUAUACAACCUUCUAGCUCA	0.0222 ± 0.0082
GGAGAGGAUACGUAUACAACCUACUACCUCA	0.484 ± 0.047
CCUCUGGAUACUAUGCAACCUACUACCUCA	2.09 ± 0.13
GGUCUGGAUACUAUACAACCUACUACCUCCA	2.06 ± 0.12
GGACUGGAUAACUAUACAACCUACUACCUCA	1.11 ± 0.087
CCUCUGGAUACUAUACAACCUACUACCUUCA	1.88 ± 0.12
GGUCUGGAUACUAUACUUCCUACUACCUCA	0.248 ± 0.029
GGUCUGCAUACUAUUCAACCUACUACCUCA	1.65 ± 0.12
GGAGACCUAUCUAUACUACCUACAACCUCA	0.0031 ± 0.0021
GCUCUCCAUACUAUACAACCUACUACCUCA	2.13 ± 0.13
GGAGAGCAUACUAUACAACGUACUACCUCA	0.557 ± 0.036
GCUCUAGGAUACUAUACAACCUACUACCUCA	1.85 ± 0.095
GCUAUGGAUACUAUACAACCUACUACCUCA	1.93 ± 0.092
